Test results: ChEMBL document CHEMBL3988442, “University of Dundee, Small-Polar-MMV Screening Library” (2021)

target: AMP-activated protein kinase, AMPK (Homo sapiens) (UniProt P54646+O43741+P54619+Q9UGJ0+Q9Y478+Q13131+Q9UGI9); assay: AMP-dependent Kinase enzyme assay. An in vitro enzyme assay that detects ADP turnover that is directly proportional to AMPK activity. This uses naive AMPK that is activated during the assay with MK-8722; type: functional; set-up: scale not given: direction of the effect not stated beside the values; conditions: 30 µM

First: CSCCC(=O)N1CCN(CC(O)C(C)(C)C)CC1 (stereo not given)
Second: Cc1cccc(N2CCN(C(=O)CNCCn3cc(C)cn3)CC2)c1
The Percent Effect of the first is higher: -4.07% for the first, -4.92% for the second.

First: c1ccc(CN2CCN(C3CCOC4(CCOCC4)C3)CC2)nc1 (stereo not given)
Second: Nc1cc(N2CCC(c3cc(Cc4ccccc4)n[nH]3)CC2)ccn1
The Percent Effect of the first is higher: -0.926% for the first, -5.64% for the second.

Compared with `C[S+]([O-])CCNC(=O)N1CCN(c2cc(F)ccc2F)CC1` (stereo not given), `CN1CCC(Cc2cnc(CNC(=O)Cc3cccc(F)c3)cn2)CC1` is higher in Percent Effect: 2.94% for the first, 3.91% for the second.

Going from `Cc1nncn1CCN1C(=O)CC2(CCCC2)CC1=O` to `CCC(C(=O)NC1(C(N)=O)CCCC1)n1cccn1` (stereo not given), the Percent Effect falls from 9.66% to -1.13%.

First: NC(=O)NC1CCN(Cc2ccc3c(c2)CCC3)CC1
Second: O=C(C1CNCCN1C(=O)CCOc1ccccc1)N1CCCC1 (stereo not given)
The Percent Effect of the first is lower: 2.24% for the first, 8.73% for the second.

Compared with `COCCN1C(=O)[C@H]2CC[C@@H]1CN(S(=O)(=O)c1ccc(OC)cc1)C2`, `COc1ccc(-c2cc3nc(CCNC(=O)C4CC4)nn3cn2)cc1` is lower in Percent Effect: 13.1% for the first, -2.76% for the second.

First: CC(C)[C@@H]1CN(Cc2cnc3c(S(C)(=O)=O)cnn3c2)C[C@H]1N(C)C
Second: Cc1c(C(=O)N2CCC(C(=O)c3nc4ccccc4s3)CC2)cnn1C
The Percent Effect of the first is lower: -8.81% for the first, 9.2% for the second.

First: Oc1c(F)cc(CNc2cccc(-c3nnc[nH]3)c2)cc1F
Second: CCOc1ccc2cc(C(=O)NCCNc3ccc(C)nn3)[nH]c2c1
The Percent Effect of the first is higher: 40.3% for the first, 6.22% for the second.

Going from `COc1c(C)cnc(CN2CCCC(c3noc(C4CC4)n3)C2)c1C` (stereo not given) to `CCN(C(=O)CN1CCCN(c2nc(C)ns2)CC1)C1CC1`, the Percent Effect rises from -0.157% to 5.97%.

Going from `O=C(Nc1ccc(Br)cc1F)c1ccc(N2CCOCC2)nn1` to `Cc1cc(=O)n(CCNC(=O)c2ccccc2Cl)cn1`, the Percent Effect falls from -1.73% to -4.73%.
